The values that follow come from ChEMBL document CHEMBL1961873, “Compounds: GSK PKIS; Assays: Nanosyn kinase panel” (2012).

Each structure is given as a SMILES string.

For test [1], the target named is 5'-AMP-activated protein kinase catalytic subunit alpha-2 (Homo sapiens) (UniProt P54646). The note with it: at 1 µM.
Test [2] addresses T1, NUAK family SNF1-like kinase 1 (Homo sapiens) (UniProt O60285).
T1 sequence (whole entry): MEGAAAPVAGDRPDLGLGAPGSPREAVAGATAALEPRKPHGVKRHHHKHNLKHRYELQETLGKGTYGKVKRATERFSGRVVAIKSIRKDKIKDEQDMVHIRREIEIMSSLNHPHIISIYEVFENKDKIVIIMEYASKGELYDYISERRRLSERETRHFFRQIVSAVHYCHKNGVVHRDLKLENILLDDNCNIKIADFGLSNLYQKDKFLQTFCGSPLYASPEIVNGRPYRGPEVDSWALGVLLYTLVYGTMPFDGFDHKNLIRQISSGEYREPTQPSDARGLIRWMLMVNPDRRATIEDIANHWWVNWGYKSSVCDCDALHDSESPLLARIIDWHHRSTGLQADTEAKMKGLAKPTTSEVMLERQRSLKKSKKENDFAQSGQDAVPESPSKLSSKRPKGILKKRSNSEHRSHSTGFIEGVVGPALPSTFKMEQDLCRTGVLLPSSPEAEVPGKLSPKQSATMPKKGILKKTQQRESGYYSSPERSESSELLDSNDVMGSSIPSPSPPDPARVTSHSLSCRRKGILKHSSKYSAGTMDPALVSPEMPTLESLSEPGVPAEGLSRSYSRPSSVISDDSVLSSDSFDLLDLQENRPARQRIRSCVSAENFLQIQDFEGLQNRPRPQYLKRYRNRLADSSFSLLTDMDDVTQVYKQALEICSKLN
The note with it: at 0.1 µM.

In test [3] the target is T1, NUAK family SNF1-like kinase 1 (Homo sapiens). The note with it: at 1 µM.
Test [4] has as its target T2, Serine/threonine-protein kinase BRSK1 (Homo sapiens) (UniProt Q8TDC3).
T2 sequence (whole entry): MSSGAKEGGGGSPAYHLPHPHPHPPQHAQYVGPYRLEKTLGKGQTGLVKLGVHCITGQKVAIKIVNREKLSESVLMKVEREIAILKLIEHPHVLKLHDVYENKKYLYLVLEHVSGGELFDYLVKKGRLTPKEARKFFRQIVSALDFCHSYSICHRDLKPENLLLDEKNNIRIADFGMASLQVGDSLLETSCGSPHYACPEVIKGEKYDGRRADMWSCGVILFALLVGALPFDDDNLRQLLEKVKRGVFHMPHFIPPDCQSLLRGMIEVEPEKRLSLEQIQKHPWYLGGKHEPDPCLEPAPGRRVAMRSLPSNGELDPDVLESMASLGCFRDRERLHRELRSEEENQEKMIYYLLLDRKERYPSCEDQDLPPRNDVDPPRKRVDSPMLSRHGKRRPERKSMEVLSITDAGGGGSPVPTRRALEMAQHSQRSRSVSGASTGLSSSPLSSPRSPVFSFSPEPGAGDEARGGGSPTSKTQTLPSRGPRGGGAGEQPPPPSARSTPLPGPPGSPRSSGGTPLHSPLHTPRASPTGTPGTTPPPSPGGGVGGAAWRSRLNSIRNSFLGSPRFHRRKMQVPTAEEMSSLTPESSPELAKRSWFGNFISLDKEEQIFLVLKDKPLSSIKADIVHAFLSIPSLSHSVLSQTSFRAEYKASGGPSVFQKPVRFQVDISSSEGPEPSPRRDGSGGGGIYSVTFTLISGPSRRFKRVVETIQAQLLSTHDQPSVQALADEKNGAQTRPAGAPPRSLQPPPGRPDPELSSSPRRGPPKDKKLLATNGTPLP
To be noted: at 0.1 µM.

Test [5] addresses T2, Serine/threonine-protein kinase BRSK1 (Homo sapiens). To be noted: at 1 µM.
Test [6] deals with T3, Serine/threonine-protein kinase BRSK2 (Homo sapiens) (UniProt Q8IWQ3).
T3 sequence (whole entry): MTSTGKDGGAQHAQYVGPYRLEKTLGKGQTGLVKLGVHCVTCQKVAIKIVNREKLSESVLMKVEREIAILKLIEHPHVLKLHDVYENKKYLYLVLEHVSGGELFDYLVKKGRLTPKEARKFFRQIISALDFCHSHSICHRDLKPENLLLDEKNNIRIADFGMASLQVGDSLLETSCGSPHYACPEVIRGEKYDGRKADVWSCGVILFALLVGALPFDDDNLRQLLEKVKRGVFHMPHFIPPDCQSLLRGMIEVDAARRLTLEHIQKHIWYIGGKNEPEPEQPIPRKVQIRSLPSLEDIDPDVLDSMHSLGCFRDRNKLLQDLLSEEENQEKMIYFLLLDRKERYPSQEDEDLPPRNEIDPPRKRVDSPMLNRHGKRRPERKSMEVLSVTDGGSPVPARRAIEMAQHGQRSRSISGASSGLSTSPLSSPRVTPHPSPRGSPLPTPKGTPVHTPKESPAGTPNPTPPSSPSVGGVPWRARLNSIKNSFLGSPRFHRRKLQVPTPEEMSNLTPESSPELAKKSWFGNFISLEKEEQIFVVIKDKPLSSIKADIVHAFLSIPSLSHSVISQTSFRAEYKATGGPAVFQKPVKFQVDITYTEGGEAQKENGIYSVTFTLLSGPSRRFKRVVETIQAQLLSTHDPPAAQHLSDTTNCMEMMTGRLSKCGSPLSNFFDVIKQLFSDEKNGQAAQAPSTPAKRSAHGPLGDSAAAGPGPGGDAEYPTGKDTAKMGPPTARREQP
To be noted: at 0.1 µM.

In test [7] the target is T3, Serine/threonine-protein kinase BRSK2 (Homo sapiens). The note with it: at 1 µM.
Test [8] deals with Calcium/calmodulin-dependent protein kinase type 1D (Homo sapiens) (UniProt Q8IU85). The note with it: at 0.1 µM.
Test [9] shares this target. To be noted: at 1 µM.
The target of test [10] is Calcium/calmodulin-dependent protein kinase type II subunit alpha (Homo sapiens) (UniProt Q9UQM7). To be noted: at 0.1 µM.
The target is the same in test [11]. To be noted: at 1 µM.
Test [12] concerns the target Calcium/calmodulin-dependent protein kinase type II subunit delta (Homo sapiens) (UniProt Q13557). The note with it: at 0.1 µM.
The target is the same in test [13]. The note with it: at 1 µM.
Test [14] deals with T4, Calcium/calmodulin-dependent protein kinase type IV (Homo sapiens) (UniProt Q16566).
T4 sequence (whole entry): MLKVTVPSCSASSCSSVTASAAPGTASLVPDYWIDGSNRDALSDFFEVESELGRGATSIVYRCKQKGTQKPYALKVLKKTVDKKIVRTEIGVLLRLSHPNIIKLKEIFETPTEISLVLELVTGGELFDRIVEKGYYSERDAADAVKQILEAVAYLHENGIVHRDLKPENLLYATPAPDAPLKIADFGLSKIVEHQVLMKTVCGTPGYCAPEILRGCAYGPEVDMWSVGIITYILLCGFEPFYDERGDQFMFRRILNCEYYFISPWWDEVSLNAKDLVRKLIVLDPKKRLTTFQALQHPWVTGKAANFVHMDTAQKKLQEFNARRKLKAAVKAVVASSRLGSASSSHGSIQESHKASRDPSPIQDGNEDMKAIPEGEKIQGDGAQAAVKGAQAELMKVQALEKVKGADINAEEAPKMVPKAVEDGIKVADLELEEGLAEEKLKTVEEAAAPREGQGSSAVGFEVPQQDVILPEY
To be noted: at 0.1 µM.

The target in test [15] is T4, Calcium/calmodulin-dependent protein kinase type IV (Homo sapiens). The note with it: at 1 µM.
Test [16] concerns the target T5, Serine/threonine-protein kinase Chk1 (Homo sapiens) (UniProt O14757).
T5 sequence (whole entry): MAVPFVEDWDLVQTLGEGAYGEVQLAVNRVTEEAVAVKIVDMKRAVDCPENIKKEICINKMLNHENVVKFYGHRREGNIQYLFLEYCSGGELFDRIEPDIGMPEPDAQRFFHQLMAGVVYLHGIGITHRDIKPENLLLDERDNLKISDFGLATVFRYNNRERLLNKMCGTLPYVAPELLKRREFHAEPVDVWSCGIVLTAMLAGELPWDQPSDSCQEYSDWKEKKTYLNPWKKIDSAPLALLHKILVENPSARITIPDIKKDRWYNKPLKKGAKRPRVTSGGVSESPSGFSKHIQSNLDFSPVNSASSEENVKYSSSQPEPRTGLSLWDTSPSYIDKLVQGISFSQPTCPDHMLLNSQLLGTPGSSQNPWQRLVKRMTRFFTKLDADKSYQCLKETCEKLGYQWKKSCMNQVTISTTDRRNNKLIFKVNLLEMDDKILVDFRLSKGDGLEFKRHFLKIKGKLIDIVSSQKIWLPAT
To be noted: at 0.1 µM.

Test [17] has as its target T5, Serine/threonine-protein kinase Chk1 (Homo sapiens). The note with it: at 1 µM.
Test [18] concerns the target Serine/threonine-protein kinase Chk2 (Homo sapiens) (UniProt O96017). The note with it: at 0.1 µM.
Test [19] has the same target. The note with it: at 1 µM.
Test [20] concerns the target Death-associated protein kinase 1 (Homo sapiens) (UniProt P53355). To be noted: at 0.1 µM.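 Note: reported figure is the mean inhibition of DAPK1.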

Chain of Calcium/calmodulin-dependent protein kinase type II subunit alpha (Homo sapiens) (Q9UQM7 whole entry): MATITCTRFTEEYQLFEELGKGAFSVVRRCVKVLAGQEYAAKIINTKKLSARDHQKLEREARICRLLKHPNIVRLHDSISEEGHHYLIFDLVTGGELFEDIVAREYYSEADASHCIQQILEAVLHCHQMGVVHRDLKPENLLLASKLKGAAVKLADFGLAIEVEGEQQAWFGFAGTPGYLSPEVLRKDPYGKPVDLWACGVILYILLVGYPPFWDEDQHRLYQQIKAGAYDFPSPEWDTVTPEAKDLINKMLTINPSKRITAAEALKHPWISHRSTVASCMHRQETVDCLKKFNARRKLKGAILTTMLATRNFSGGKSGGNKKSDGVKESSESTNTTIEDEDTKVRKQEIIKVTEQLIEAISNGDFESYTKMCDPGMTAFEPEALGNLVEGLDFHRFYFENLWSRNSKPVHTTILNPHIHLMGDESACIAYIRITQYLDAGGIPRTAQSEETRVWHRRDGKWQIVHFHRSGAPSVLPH
Chain of Death-associated protein kinase 1 (Homo sapiens) (P53355 whole entry, looked up): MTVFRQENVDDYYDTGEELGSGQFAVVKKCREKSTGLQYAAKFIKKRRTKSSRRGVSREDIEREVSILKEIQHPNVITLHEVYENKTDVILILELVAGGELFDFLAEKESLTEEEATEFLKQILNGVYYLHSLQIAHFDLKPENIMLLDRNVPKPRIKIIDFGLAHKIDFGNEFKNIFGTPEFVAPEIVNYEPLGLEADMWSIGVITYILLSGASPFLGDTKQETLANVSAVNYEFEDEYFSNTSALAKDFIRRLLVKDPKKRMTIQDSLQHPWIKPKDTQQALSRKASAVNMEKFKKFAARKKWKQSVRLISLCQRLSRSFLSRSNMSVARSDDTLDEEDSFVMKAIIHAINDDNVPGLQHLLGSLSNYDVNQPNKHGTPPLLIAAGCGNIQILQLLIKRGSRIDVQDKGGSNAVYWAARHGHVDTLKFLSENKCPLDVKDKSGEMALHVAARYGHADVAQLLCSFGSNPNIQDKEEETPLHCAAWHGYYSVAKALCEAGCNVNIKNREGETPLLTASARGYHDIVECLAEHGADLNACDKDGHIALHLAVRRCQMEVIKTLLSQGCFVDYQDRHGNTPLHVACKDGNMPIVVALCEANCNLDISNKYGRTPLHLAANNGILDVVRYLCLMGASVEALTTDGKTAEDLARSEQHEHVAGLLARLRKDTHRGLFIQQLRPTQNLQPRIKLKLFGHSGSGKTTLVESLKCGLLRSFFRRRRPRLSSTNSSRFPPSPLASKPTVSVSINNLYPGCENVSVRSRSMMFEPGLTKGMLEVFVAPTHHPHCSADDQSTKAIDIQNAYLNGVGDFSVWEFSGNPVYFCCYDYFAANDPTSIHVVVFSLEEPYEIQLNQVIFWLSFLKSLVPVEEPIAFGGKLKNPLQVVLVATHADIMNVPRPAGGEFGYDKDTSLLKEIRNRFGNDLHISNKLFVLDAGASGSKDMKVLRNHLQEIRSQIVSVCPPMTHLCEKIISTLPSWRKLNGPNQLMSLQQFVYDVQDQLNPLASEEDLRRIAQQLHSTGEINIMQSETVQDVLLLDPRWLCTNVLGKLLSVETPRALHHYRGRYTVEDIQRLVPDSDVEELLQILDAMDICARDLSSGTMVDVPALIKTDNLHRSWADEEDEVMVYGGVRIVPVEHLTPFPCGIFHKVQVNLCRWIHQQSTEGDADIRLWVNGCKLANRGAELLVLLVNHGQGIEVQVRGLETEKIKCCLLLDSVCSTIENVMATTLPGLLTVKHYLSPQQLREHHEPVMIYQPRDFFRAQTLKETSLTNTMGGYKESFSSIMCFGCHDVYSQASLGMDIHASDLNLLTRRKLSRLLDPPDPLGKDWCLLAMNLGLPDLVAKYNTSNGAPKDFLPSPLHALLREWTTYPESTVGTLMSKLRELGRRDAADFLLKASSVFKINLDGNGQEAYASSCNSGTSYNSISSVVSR
Chain of Calcium/calmodulin-dependent protein kinase type 1D (Homo sapiens) (Q8IU85 whole entry, looked up): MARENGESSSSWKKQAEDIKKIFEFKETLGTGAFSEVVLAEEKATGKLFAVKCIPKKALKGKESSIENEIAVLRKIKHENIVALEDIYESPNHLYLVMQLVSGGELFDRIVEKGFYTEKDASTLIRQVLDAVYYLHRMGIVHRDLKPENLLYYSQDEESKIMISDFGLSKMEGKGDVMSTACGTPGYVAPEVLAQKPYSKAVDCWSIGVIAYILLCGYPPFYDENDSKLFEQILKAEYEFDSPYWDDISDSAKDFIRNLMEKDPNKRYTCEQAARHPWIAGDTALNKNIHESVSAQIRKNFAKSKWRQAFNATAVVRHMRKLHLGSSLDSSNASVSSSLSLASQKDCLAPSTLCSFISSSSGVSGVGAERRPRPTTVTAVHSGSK
Chain of 5'-AMP-activated protein kinase catalytic subunit alpha-2 (Homo sapiens) (P54646 whole entry, looked up): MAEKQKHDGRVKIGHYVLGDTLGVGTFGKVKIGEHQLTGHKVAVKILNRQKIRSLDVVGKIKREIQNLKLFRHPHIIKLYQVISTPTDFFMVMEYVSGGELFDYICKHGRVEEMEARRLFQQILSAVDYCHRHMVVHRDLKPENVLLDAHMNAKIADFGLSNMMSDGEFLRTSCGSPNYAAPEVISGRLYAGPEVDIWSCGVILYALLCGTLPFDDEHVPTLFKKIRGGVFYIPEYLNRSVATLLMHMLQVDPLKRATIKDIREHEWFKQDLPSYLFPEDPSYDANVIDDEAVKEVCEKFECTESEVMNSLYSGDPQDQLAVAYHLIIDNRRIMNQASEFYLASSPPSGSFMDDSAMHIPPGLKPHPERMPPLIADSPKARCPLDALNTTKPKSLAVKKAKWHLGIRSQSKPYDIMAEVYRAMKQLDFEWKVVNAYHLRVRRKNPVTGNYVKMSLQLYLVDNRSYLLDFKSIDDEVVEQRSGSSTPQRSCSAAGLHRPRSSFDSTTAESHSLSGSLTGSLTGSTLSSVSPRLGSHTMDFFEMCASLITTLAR
Chain of Calcium/calmodulin-dependent protein kinase type II subunit delta (Homo sapiens) (Q13557 whole entry): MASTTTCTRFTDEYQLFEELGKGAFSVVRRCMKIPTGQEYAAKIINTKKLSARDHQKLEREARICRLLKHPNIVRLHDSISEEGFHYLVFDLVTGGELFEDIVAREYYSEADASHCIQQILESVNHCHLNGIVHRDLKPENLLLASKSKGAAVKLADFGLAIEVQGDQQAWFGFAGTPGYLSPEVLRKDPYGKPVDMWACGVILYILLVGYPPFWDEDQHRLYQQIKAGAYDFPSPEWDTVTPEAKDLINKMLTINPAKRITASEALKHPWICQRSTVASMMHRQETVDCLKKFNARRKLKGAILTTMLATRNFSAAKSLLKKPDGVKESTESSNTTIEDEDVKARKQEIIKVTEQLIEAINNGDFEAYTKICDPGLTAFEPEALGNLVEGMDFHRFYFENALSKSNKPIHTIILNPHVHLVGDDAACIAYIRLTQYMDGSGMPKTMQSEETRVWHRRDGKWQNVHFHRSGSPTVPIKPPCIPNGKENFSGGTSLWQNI
Chain of Serine/threonine-protein kinase Chk2 (Homo sapiens) (O96017 whole entry): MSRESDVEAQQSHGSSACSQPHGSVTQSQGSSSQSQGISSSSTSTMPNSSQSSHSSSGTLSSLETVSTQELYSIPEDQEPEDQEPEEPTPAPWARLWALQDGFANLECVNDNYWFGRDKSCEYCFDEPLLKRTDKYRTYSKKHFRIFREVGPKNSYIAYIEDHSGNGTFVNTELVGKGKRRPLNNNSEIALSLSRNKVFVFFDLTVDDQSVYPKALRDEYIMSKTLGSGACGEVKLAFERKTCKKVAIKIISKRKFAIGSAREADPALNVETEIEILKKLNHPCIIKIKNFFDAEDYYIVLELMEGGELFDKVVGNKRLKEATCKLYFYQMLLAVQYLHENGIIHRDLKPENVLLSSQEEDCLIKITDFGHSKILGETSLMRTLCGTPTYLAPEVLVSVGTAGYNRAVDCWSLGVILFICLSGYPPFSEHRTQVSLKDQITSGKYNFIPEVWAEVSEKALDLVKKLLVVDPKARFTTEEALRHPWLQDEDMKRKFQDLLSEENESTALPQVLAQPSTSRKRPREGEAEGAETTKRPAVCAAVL

For `COc1cc(N2CCN(C(C)C)CC2)ccc1Nc1nc(Nc2ccc(F)cc2C(=O)NC[C@@H](O)CO)c2cc[nH]c2n1`, the inhibition in [1] was 3.64%; in [2] it was 4.38%; in test [3], 17.2%; in test [4] it was -0.14%; in [5], 1.34%; in test [6] it was 2.44%. Besides, the inhibition in test [7] stood at 2.82%; in test [8], 0.93%; in [9] it was 11%; in test [10], 4.06%; in test [11] it was 4.13%; in test [12], 3.45%. The inhibition is 7.22% in [13]; -2.03% in [14]; -0.93% in [15]; 2.18% in [16]; 6.24% in test [17]; 17.2% in test [18]. The inhibition was 52.4% in test [19] and 9.94% in test [20].

In the case of `COc1cc(Nc2ncc3c(C)nc(-c4cccc(Oc5ccccc5)c4)n3n2)cc(OC)c1OC`, the inhibition in [1] was determined as 7.86%; in test [2] it was 4.33%; in test [3] it was 26.4%; in test [4], 1.68%; in test [5] it was 2.44%; in [6], 0.74%. In addition, the inhibition in test [7] worked out at 3.26%; in test [8], 1.34%; in test [9], 3.48%; in [10] it was 3.17%; in [11], 4.08%; in [12] it was 3.36%. The inhibition in test [13] was determined as 3.83%; in test [14], 1.65%; in test [15], 4.26%; in test [16] it was 3.9%; in test [17], 10.2%; in test [18] it was 7.97%. Besides, the inhibition amounted to 11.6% in [19] and 8.86% in [20].

Regarding `Fc1ccc(-c2nc3n(c2-c2ccncc2)CCS3)cc1`, the inhibition in [1] was found to be 5.23%; in test [2], 0.54%; in test [3], 2.44%; in [4], 0.25%; in [5], 0.24%; in test [6], 0.52%. Besides, the inhibition in test [7] is 0.5%; in test [8], 0.49%; in [9], -0.26%; in test [10] it was 3.63%; in test [11], 3.82%; in [12] it was 4.18%. Also, the inhibition in test [13] is 4.28%; in test [14] it was 0.62%; in test [15] it was 0.23%; in test [16], 0.32%; in [17], 3.69%; in [18], 2.74%. For the same compound, the inhibition in test [19] was 3.47%; in test [20] it was 2.36%.

By inhibition is commonly meant the drop in the measured response relative to a control, in per cent.
